Screens (PubChem)
Sampled rows, rich in hits. Any-hit rate of the full collection: about 3.9%.
HT1080NT lethal: qHTS for induction of synthetic lethality in tumor cells producing 2HG: qHTS for the HT-1080-NT fibrosarcoma cell line. Potency, µM (titrated, usually from 46.1 µM), without a hit: top-dose activity, negative = less viability, hits mostly cytotoxic. HT-1080-NT fibrosarcoma viability, CellTiter-Glo ATP luminescence, 48 h. actives 1.6% (n = 360,000);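 note: NT is the 2HG producing partner of a matched IDH1 knockdown line; 0% = DMSO-treated cells and -100% = media-only wells without cells; nearly all actives have a fitted effect of over 55% in size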
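HT-1080-NT; 750 cells/well; 5% FBS RPMI; 48 h compound, 37 degrees C; CellTiter-Glo luminescence; curve fitting and curve-class assignment.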
ATXN2 expr inh: Primary qHTS for Inhibitors of ATXN expression; HEK-293 ATXN2-luciferase reporter, luminescence, 24 h; Potency, µM (top dose mostly 57 µM), for inactives: at the top dose activity change, negative = inhibition, most hits filed as inhibitors; actives 0.72% (n = 360,000); AID 1745845, 2022; note: % is set by controls: 0 for no effect and ±100 for the full control effect; nearly all actives have a fitted effect of over 55% in size
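ATXN2-luciferase reporter cells (luciferase flanked by upstream and downstream ATXN2 gene portions) were treated 24 h at 37 °C with compounds at up to 57 uM. SteadyGlo luminescence gave expression; GF-AFC fluorescence gave viability.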
HepG2 tox: qHTS for Inhibitors of TGF-b: Cytotox Counterscreen | actives 0.76% (n = 410,000) | HepG2 CAGA-GFP viability, ATP luminescence, 18 h | Potency, µM (top dose mostly 46.1 µM), for the others: top-dose activity change, negative = cytotoxicity, usual class: cytotoxic
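HepG2 CAGA-GFP cells (1000/well, DMEM with 1% FBS) received compound, then TGF-beta at 500 pg/mL final, and were incubated 18 hours at 37 degrees C. Viability was read by CellTiter-Glo luminescence. Media-only wells were set as complete cell-killing and DMSO as no toxicity.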
S2 tox: Viability Counterscreen for Primary qHTS for Inhibitors of ATXN expression | Potency, µM (titrated, usually from 56.7 µM), hits mostly cytotoxic | actives 0.49% (n = 400,000) | S2 cells (HEK-293 line with an ATXN2-luciferase reporter) viability, CellTiter-Fluor protease fluorescence, 24 h | AID 651635, 2014; note: nearly all actives have a fitted effect of over 40% in size
HT1080 IDH1KD tx: qHTS for induction of synthetic lethality in tumor cells producing 2HG: qHTS for the HT-1080-IDH1KD cell line | Potency, µM (highest dose often 46.1 µM), for the others: top-dose activity, negative = toxicity, most hits filed as cytotoxic | AID 686971, 2013 | actives 2% (n = 360,000) | HT-1080 IDH1 knockdown viability, ATP luminescence, 48 h;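 note: 0% = DMSO wells and -100% = cell-free medium wells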
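IDH1KD HT-1080 cells, 750/well, RPMI + 5% FBS; compound pinned after 2 h settling; 48 h, 37 °C; CellTiter-Glo luminescence; % activity normalised to DMSO and no-cell wells; curves fitted, classed by r2 and efficacy.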
TGFb SMAD3 inh: qHTS for Inhibitors of TGF-b; HepG2 CAGA-GFP TGF-b/SMAD3 reporter, GFP fluorescence, 18 h; TGF-beta stimulated, 500 pg/mL final; actives 1.2% (n = 410,000); Potency, µM (series often up to 46.1 µM), for inactives: at the top dose activity, negative = inhibition, usual class: inhibitors; note: % is set by controls: 0 for no effect and ±100 for the full control effect; nearly all actives have a fitted effect of over 65% in size
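HEPG2 CAGA-GFP cells (1000/well, DMEM with 1% FBS) were pre-incubated 2 h at 37 degrees C, given compound by pin tool, then stimulated with TGF-beta at 500 pg/mL final for 18 h before per-cell GFP fluorescence imaging.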
* = called active by the depositor; [ ] = remark or other dose. Calls come from the whole dose curve; as a rule, active = well fitted curve in the direction sought with a large enough effect; inconclusive = small, poorly fitted or top-dose-only effect, or another doubt; inactive = no such curve, though single readings can be large; an effect the other way counts as inactive or inconclusive. Potency is the fitted concentration of half-maximal effect.

How did C[C@@H]1[C@@H]2Cc3ccc(O)cc3[C@@]1(C)CCN2CCc1ccccc1 do in these assays?
S2 tox: inactive

What do the screens show for `OC(Cn1c2ccccc2c2ccccc21)C[n+]1cccc2ccccc21` (configuration not stated)?
HT1080NT lethal: -7.5%[9.24 µM]; ATXN2 expr inh: inconclusive; HepG2 tox: -96.1%; S2 tox: 22.4µM*; HT1080 IDH1KD tx: 20µM*; TGFb SMAD3 inh: inconclusive

How did O=C1NCN(c2ccccc2)C12CCN(C(c1ccccc1OC(F)(F)F)c1nnnn1-c1ccc3c(c1)OCCO3)CC2 (configuration not stated) do in these assays?
HT1080NT lethal: inconclusive; ATXN2 expr inh: 0.0%; HepG2 tox: 4.6%; S2 tox: 22.4µM*; HT1080 IDH1KD tx: inconclusive; TGFb SMAD3 inh: inconclusive

Results for c1ccc(CN2CCNCC2)cc1 ?
ATXN2 expr inh: 20.6%[222 µM]; S2 tox: inactive

How did CC(=O)[O][Hg][c]1ccccc1 do in these assays?
ATXN2 expr inh: 4.47µM*; S2 tox: 4.47µM*

Results for Cc1cccc(NC(=O)Cn2c(=O)oc3cc(S(=O)(=O)N4CCCCCC4)ccc32)c1 ?
HepG2 tox: -34.3%

Results for COc1ccc(S(=O)(=O)N(C)C[C@H]2OCCCC[C@@H](C)Oc3ccc(N(C)C)cc3C(=O)N([C@H](C)CO)C[C@@H]2C)cc1 ?
HT1080NT lethal: -0.7%; ATXN2 expr inh: -11.9%; HepG2 tox: -11.0%; S2 tox: inconclusive; HT1080 IDH1KD tx: 2.6%; TGFb SMAD3 inh: -6.3%

What do the screens show for `CC(Cc1ccccc1)NCCCCl` (configuration not stated)?
ATXN2 expr inh: -7.7%; S2 tox: inactive

What do the screens show for `Cc1ccc(Cl)cc1N1CCN(C(=O)c2cn(CC(C)C)c(=O)c3c2c2ccccc2n3C)CC1`?
ATXN2 expr inh: inconclusive; HepG2 tox: 1.2%; S2 tox: inconclusive; TGFb SMAD3 inh: 0.4%

How did CCCNS(=O)(=O)c1ccc(OCC(=O)N2CCN(Cc3ccc4c(c3)OCO4)CC2)c(C)c1 do in these assays?
HT1080NT lethal: 11.6µM*; ATXN2 expr inh: -23.3%; HepG2 tox: -10.4%; S2 tox: inactive; HT1080 IDH1KD tx: inconclusive; TGFb SMAD3 inh: -14.0%

What do the screens show for `C=CC[C@@H](CC(=O)N(CCO)Cc1ccccc1)C(=O)NC[C@@H](OC(=O)[C@@H](CC=C)CC(=O)OC(C)(C)C)c1ccccc1`?
HT1080NT lethal: -20.0%; ATXN2 expr inh: inconclusive; HepG2 tox: -14.4%; S2 tox: 20µM*; HT1080 IDH1KD tx: -7.9%; TGFb SMAD3 inh: -24.2%

What do the screens show for `O=P(O)(O)CN1CCNCCN(CP(=O)(O)O)CCNCC1`?
HT1080NT lethal: 2.8%; ATXN2 expr inh: inconclusive; HepG2 tox: 0.4%; S2 tox: inconclusive; HT1080 IDH1KD tx: 14.6µM*; TGFb SMAD3 inh: 9.1%

How did O=C(O)C(=O)c1cn(Cc2ccccc2)c2ccc(-c3ccc(OC(F)(F)F)cc3)cc12 do in these assays?
ATXN2 expr inh: -7.1%

What do the screens show for `CC(=O)Nc1ccc(S(=O)(=O)N(C)CCOCc2ccccc2)cc1`?
HT1080NT lethal: -18.3%; ATXN2 expr inh: -4.1%; HepG2 tox: 5.8%; S2 tox: inactive; HT1080 IDH1KD tx: -2.8%[9.24 µM]; TGFb SMAD3 inh: 1.7%

What do the screens show for `CN(C)c1ccc(C(=O)N/N=C/C23CC[C@@H](O)CC2(O)CC[C@@H]2[C@@H]3CCC3(C)C(C4=CC(=O)OC4)CCC23O)cc1` (some centres not stated)?
HT1080NT lethal: inconclusive; HepG2 tox: -86.9%; S2 tox: inconclusive; HT1080 IDH1KD tx: 10.3µM*; TGFb SMAD3 inh: inconclusive

Results for CCOC(=O)C(NC(=O)C(Cc1ccc(N(CCCl)CCCl)cc1)NC(C)=O)C(C)C (configuration not stated) ?
HT1080NT lethal: 19.7%; ATXN2 expr inh: -2.9%; HepG2 tox: 13.9%; S2 tox: inactive; HT1080 IDH1KD tx: 0.7%; TGFb SMAD3 inh: -4.5%

How did CCCC1(CCC)C(=O)NC(=NCc2ccccc2)NC1=O do in these assays?
HT1080NT lethal: 14.6µM*; ATXN2 expr inh: inconclusive; HepG2 tox: -92.4%; S2 tox: inconclusive; HT1080 IDH1KD tx: inconclusive; TGFb SMAD3 inh: inconclusive

Results for CC1(C)C(=O)CC[C@]2(C)C3C(=O)C=C4[C@H]5C[C@@](C)(C(=O)O)CC[C@]5(C)CC[C@]4(C)[C@]3(C)CC[C@@H]12 (some centres not stated) ?
HT1080NT lethal: 10.2%; ATXN2 expr inh: 4.8%; HepG2 tox: 5.6%; S2 tox: inactive; HT1080 IDH1KD tx: 2.6%; TGFb SMAD3 inh: inconclusive

Results for Cc1ccc(N2CCN(C(=O)c3cn(CC4CCCCC4)nn3)C(C)C2)cc1 (configuration not stated) ?
HT1080NT lethal: inconclusive; ATXN2 expr inh: 5.6%; HepG2 tox: -3.6%; S2 tox: inactive; HT1080 IDH1KD tx: inconclusive; TGFb SMAD3 inh: inconclusive

Results for CC(=O)OC(C)(C)/C=C/C(=O)C(C)(O)C1[C@H](O)C[C@@]2(C)C3CC=C4C(CC[C@@H](O)C4(C)C)[C@]3(CO)C(=O)C[C@]12C (some centres not stated) ?
HT1080NT lethal: 0.103µM*; ATXN2 expr inh: inconclusive; HepG2 tox: -17.0%; S2 tox: inconclusive; HT1080 IDH1KD tx: 0.0326µM*; TGFb SMAD3 inh: inconclusive

How did C=C1C(=O)O[C@@H]2C[C@@H](C)[C@@H]3C=CC(=O)[C@@]3(C)[C@@H](O)[C@H]12 do in these assays?
HT1080NT lethal: 1.46µM*; ATXN2 expr inh: 1.78µM*; HepG2 tox: 11.2µM*; HT1080 IDH1KD tx: 0.581µM*; TGFb SMAD3 inh: 3.98µM*

How did O=C(CN1C(=O)CN=C(c2ccccc2)c2ccccc21)Nc1cccc(C(F)(F)F)c1 do in these assays?
ATXN2 expr inh: inconclusive; HepG2 tox: -82.1%; TGFb SMAD3 inh: inconclusive
